# According to PubChem BioAssay (NCATS):
# Values joined by “and” are separate entries in the source; they are usually repeats but may differ in a detail not shown here. Identical values can stand only once. Unmarked numbers belong to inactive results. Calls follow the shape of the dose curve; as a rule, active = well fitted activation curve with a large enough effect; inconclusive = small, poorly fitted or top-dose-only effect; inactive = no such curve, though single readings can be large or run the other way.
# Target: Cytochrome P450 3A4 (Homo sapiens) (UniProt P08684)
# Test: qHTS Assay for Activators of Cytochrome P450 3A4 (AID 885); also: nearly all actives have a fitted effect of over 65% in size
# Settings: recombinant CYP3A4, Luciferin-PPXE luminescence, 60 min; series mostly up to 57.1 µM; activity change, positive = activation: at the top concentration
# Procedure: NIH Molecular Libraries Screening Centers Network [MLSCN]
# NIH Chemical Genomics Center [NCGC]
# The P450 gene superfamily is involved in the metabolism and clearance of xenobiotics. This assay used human CYP3A4 to measure the dealkylation of luciferin-6' phenylpiperazinylyl (Luciferin-PPXE; […]) to luciferin. The luciferin is then measured by luminescence after the addition of a luciferase detection reagent. Luciferin-PPXE concentration in the assay was equal to its KM for CYP3A4. Inhibitors and some substrates limit the production of luciferin, and decrease measured luminescence; activators increase the production of luciferin and luminescence.
# NCGC Assay Protocol Summary:
# Two uL of enzyme and substrate mix (final concentrations: 20nM CYP3A4, 25uM Luciferin-PPXE, 200mM KPO4) were dispensed into a white, solid bottom 1536-well microtiter plate. 23nL of compound was transferred by a pin tool. The plate was incubated at RT for 10 min. Two uL of an NADPH regeneration solution (Promega supplied reagent) was dispensed and the reaction was allowed to continue for 60 min at RT. Then the reaction was stopped by reconstituted luciferin detection buffer. After another 20 min of incubation the plate was read on the ViewLux (Perkin Elmer) at 60 sec exposure and 2x2 binning. This protocol was carried out with Promega-Glo reagents and further information can be found at http://www.promega.com/tbs/tb325/tb325.pdf. Data were normalized to the to AC100 inhibition (57 uM ketoconazole).
# Keywords: P450, CYP2D6, Luciferase, MLSMR, MLSCN, NIH Roadmap, qHTS, NCGC
# Sequence of Cytochrome P450 3A4 (Homo sapiens) (P08684 whole entry, looked up): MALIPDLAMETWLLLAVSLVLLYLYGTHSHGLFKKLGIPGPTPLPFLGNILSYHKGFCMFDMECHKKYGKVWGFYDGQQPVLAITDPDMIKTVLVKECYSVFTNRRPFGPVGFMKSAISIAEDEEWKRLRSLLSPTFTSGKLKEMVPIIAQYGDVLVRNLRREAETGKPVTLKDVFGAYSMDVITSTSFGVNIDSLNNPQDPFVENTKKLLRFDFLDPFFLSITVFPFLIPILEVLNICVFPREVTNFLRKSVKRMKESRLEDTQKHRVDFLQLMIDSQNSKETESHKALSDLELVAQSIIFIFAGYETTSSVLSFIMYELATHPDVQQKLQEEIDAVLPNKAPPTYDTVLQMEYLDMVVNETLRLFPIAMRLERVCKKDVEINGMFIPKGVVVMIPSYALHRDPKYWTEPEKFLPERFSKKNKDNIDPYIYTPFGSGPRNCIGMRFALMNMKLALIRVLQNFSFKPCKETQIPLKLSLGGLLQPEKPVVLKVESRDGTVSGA
row,Compound,"activity change, positive = activation"
1,CC1(C)C=Cc2c(cc3occ(-c4ccc5c(c4)OCO5)c(=O)c3c2O)O1,-80.6%
2,CC(=O)OC[C@H]1O[C@@H](O/N=C(\C)CCN2CCc3nc(-c4ccccc4)c(-c4ccccc4)cc3C2)[C@H](OC(C)=O)[C@@H](OC(C)=O)[C@H]1OC(C)=O,-41.6% [at 11.4 µM]
3,COC(=O)C1(C)C=CC2(CCCCC2)N1C(C)=O (stereo not given),-38.2%
4,COC(=O)c1cccc(C23CC4(C2)[C@H](CN(Cc2cccnc2)[C@@H]4c2ccccc2)C3c2ccccc2)c1 (stereo not given in full),-85.9%
5,C/C(CCN1CCCc2nc(C)c(C)cc21)=N\OC[C@@H](O)COCc1ccco1,-77.3% [at 11.4 µM]
6,CO[C@@H]1COC(=O)[C@H]2CCCN2C(=O)[C@@H](C)COC(=O)[C@H](COCc2ccccc2)NC(=O)C/C=C\[C@H]1C,-38.2% [at 11.4 µM]
7,CC(=O)N1CC=CC1(CC(C)C)C(=O)NCc1ccccn1 (stereo not given),-48.3%
8,O=C(N/N=C1/C[C@@H](O)[C@@H](O)[C@@H]2[C@H]3C(=O)N(c4ccc(F)cc4F)C(=O)[C@@H]3CC[C@H]12)OCc1ccccc1,-37% [at 11.4 µM]
9,COC(=O)c1ccc(C(NC(=O)OCc2ccccc2)/C(=C/[C@@H](C)C(=O)NCc2ccccc2)c2cccnc2)cc1 (stereo not given in full),-114%
10,COC(=O)c1ccc(C(NC(=O)OCc2ccccc2)/C(C)=C/[C@@H](C)C(=O)N[C@@H](CO)Cc2ccccc2)cc1 (stereo not given in full),-94.6%
11,C/C(CCC(=O)OC[C@@H]1O[C@H](C#Cc2ccccc2)C=C[C@@H]1Oc1ccc(C)cc1)=N/OC[C@@H](O)COCc1ccco1,-90.6% [at 11.4 µM]
12,COC(=O)CNC(=O)C1(C)C=CC2(CCCCC2)N1C(=O)OC (stereo not given),-41.2%
13,CCC1=C(OC(=O)N(CC)CC)N2C(=O)OC(=NCC3CC3)[C@]2(Cc2ccccc2)[C@H]2C1=CC[C@H]1C(=O)N(CC(=O)OC)C(=O)[C@H]12,-102%
14,CCCCCCC1=Cc2cc(OC)c(OC)cc2C(C(C(C)=O)C(=O)OC)O1 (stereo not given),-57.6% [at 11.4 µM]
15,CCc1cc2c(nc1CC)CCN(CC/C(C)=N/O[C@@H](C)CN1CCCc3nc(C)c(C)cc31)C2,-50.2% [at 11.4 µM]
16,Cc1ccc(CNC(=O)C2(CC(C)C)C=CCN2C(=O)c2ccccc2)o1 (stereo not given),-66.3%
17,O=C1CCCC=C1[C@@H](O)COCc1ccccc1,-31.3% [at 11.4 µM]
18,C=COCC1CN2C(CCC(C)C2c2ccc(Br)cc2)C(=O)O1 (stereo not given),-65.3% [at 11.4 µM] and -87.4% [at 11.4 µM]
19,COCCN=C1OC(=O)N2C(=O)C3=C4C(C[C@H]5C(=O)N(c6ccccc6)C(=O)[C@H]5[C@H]4[C@@]12Cc1ccccc1)[C@H]1C(=O)N(c2ccccc2)C(=O)[C@H]1[C@H]3C (stereo not given in full),-78%
20,COC(=O)[C@@H]1C[C@@]2(O)[C@@H](O)[C@@H](O)[C@@H](O)C[C@H]2N1CC1CCCCC1,-36.1%

row,Compound,"activity change, positive = activation"
1,C=CC[C@@H]1C=C[C@H](O/N=C(\C)CCN2CCCCc3nc(C)c(C)cc32)[C@H](CO)O1,-81.7% [at 11.4 µM]
2,CN1C[C@@H]2C(c3ccc(Cl)nc3)C3(c4cccnc4)CC2(C3)[C@H]1c1ccccc1 (stereo not given in full),-76.4%
3,CC(=O)c1c(O)cc(O)cc1O,-75.8%
4,O=C1C(Cl)=C(NC2CCc3ccccc32)C(=O)c2ncccc21 (stereo not given),-96.7%
5,CCC(=O)[C@]12O[C@@]3(C4C(=O)OCCC41)N(Cc1ccccc1)C(C)=C(C(=O)OC)C(c1ccccc1)N3C2=O (stereo not given in full),-106% [at 11.4 µM]
6,C[C@@H]1C=C[C@](Cc2ccccc2)(C(=O)NCCc2c[nH]c3ccccc23)N1C(=O)c1ccccc1,-97.4%
7,CCCNC(=O)OC[C@H]1O[C@@H](CCO/N=C\[C@@H](NS(=O)(=O)c2ccc(C)cc2)[C@H](C)/C=C\CC(=O)OC)C=C[C@@H]1Oc1ccc(OC)cc1,-106% [at 11.4 µM]
8,CC(C)=CCC/C(C)=C/CO/N=C1/C[C@@H](O)[C@@H](O)[C@@H]2[C@@H]3C(=O)N(Cc4ccccc4)C(=O)[C@H]3CC[C@H]12,-49.8% [at 11.4 µM]
9,CCC[C@@H]1C[C@@]1(CCC)[C@@H](NP(=O)(c1ccccc1)c1ccccc1)c1ccc(C(=O)OC)cc1,-89%
10,CC(C)=CCC/C(C)=C\COc1c2ccoc2cc2oc(=O)ccc12,-84.9%
11,COC(=O)c1ccc(C(NC(=O)OCc2ccccc2)/C(F)=C/[C@@H](C)C(=O)NCc2ccc(-c3ccccc3)cc2)cc1 (stereo not given in full),-69.1%
12,Cc1c(O)c(O)cc2c1oc1c3ccccc3oc(=O)c21,-53.9%
13,CN1C[C@@H]2C(c3ccccc3)C3(c4ccccc4)CC2(C3)[C@H]1c1ccccc1 (stereo not given in full),-59.9%
14,CO[C@@H]1COC(=O)CC=C[C@@H](C)[C@@H]2C=C[C@H](O)[C@@H](COC(=O)C/C=C\[C@H]1C)O2,-43.1% [at 11.4 µM]
15,COc1ccc(/C=C/N(CCc2ccc(OC)c(OC)c2)C(C)=O)cc1,-88.6% [at 11.4 µM]
16,C[C@H](CO)NC(=O)[C@H](C)[C@H]1C[C@]1(C)[C@H](NC(=O)OCc1ccccc1)c1ccccc1,-107%
17,CCCCCCC1=Cc2cc(OC)c(OC)cc2C(CC(=O)/C=C/OC)O1 (stereo not given),-40.4% [at 11.4 µM]
18,CCOC(=O)OCC1OC(c2cc(C)cc(C)c2)C=CC1OC(=O)OCC (stereo not given),-69.3% [at 11.4 µM]
19,O=C(/C=C\c1ccc2c(c1)OCO2)c1ccc(F)cc1,-89.5% [at 11.4 µM]
20,[C-]#[N+]/C(C#N)=C\c1cc(C(C)(C)C)c(O)c(C(C)(C)C)c1,-112%
